Results reported in PubChem BioAssay (NCATS).
A number with no mark means an inactive call. Records with an inconclusive call do not appear. The source made the active and inactive calls. Unless noted, calls follow the shape of the dose curve; as a rule, active = well fitted curve in either direction with a large enough effect (not every such curve was filed as active); inconclusive = small, poorly fitted or top-dose-only effect, or another doubt; inactive = flat fitted curve, though single readings scatter.

Columns and labels:
[1] = biological target: Lysosomal acid glucosylceramidase (Homo sapiens) (UniProt P04062); assay: Glucocerebrosidase-p2 (AID 348; in the data active = potency below about 10 µM; also: potency is read from the fitted curve at half-maximal effect); settings: purified GBA, blue fluorogenic substrate, 40 min
Outline: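 Normal human glucocerebrosidase (0.2 nM) with blue fluorogenic substrate (80 uM final) in citrate/phosphate pH 5.9 with 10mM sodium taurocholate, 0.01% tween-20; 40 min RT, NaOH/glycine stop; fluorescence Ex 365/Em 440; AC50 from a titration from 0.6 nM upwards.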

[2] = AP1 Signaling Pathway (AID 357); settings: ME-180 AP-1-bla reporter, EGF-induced, beta-lactamase ratio, 5 h; at 7.69 µM (top of the series) unless noted;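 also: ME-180 reporter cells stimulated with EGF at its EC50 level; % is scaled to controls: 0 for no effect and ±100 for the full control effect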
Outline: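 In this screen, ME-180 cells in Opti-MEM with 0.5% dialyzed FBS received EC50 EGF and compound titrations for 5 h. AP-1 reporter beta-lactamase was detected via CCF4 ratio, giving AC50 for positive and negative modulators.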

[3] = biological target: Cytochrome P450 1A2 (Homo sapiens) (UniProt P05177); assay: p450-cyp1a2 (AID 410; calls by dose curve; also: potency is read from the fitted curve at half-maximal effect;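 as to activity change, negative = inhibition: -100% = full effect of reference inhibitor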); settings: recombinant CYP1A2, luciferin-ME demethylation, luminescence; series mostly up to 11.4 µM
Outline: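 20nM CYP1A2, 100uM Luciferin-ME (=Km), 100mM KPO4; cpd 10 min RT; +NADPH regen, 60 min RT; stop/detect 20 min; luminescence. Normalized to furafylline 57 uM = full inhibition.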

[4] = NFAT Signaling Pathway (AID 444); settings: Jurkat NFAT-bla M1, carbachol, beta-lactamase ratio, 5 h; at 7.69 µM (top of the series) unless noted;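 also: carbachol stimulus at about its EC50 of 1 µM final; % is scaled to controls: 0 for no effect and ±100 for the full control effect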
Outline: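 Jurkat cells with NFAT-driven β-lactamase reporter and co-expressed M1 receptor, stimulated with carbachol (final 1 uM, ~EC50), compound titration, 5 h at 37 °C. CCF4 loaded 1 h at RT; 460/530 nm ratio gave %activity and AC50.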

[5] = Stat Signaling Pathway (AID 446); settings: ME-180 (cervical carcinoma) SIE beta-lactamase reporter, IL-6 stimulated, 5 h; at 7.69 µM (top of the series) unless noted;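 also: ME-180 cervical cancer cells given 40 pM IL-6 alongside compound; SIE-controlled beta-lactamase reporter measured as 460/530 nm FRET emission ratio; % is scaled to controls: 0 for no effect and ±100 for the full control effect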
Outline: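 Compound effects on IL-6-induced STAT reporter activity were measured in ME-180 cells. After overnight culture, cells were co-treated with 40 pM IL-6 for 5 hrs before beta-lactamase substrate loading at room temperature.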

[6] = biological target: Glucocorticoid receptor (Homo sapiens) (UniProt P04150); assay: GR-GFP Redistribution (AID 450;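 active = compounds whose dose series gives a full or clear partial fitted curve of increased nuclear translocation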; also: potency is read from the fitted curve at half-maximal effect); settings: U2OS GR-GFP nuclear translocation, laser cytometry, 2 h
[7] = biological target: Glucocorticoid receptor (Homo sapiens) (UniProt P04150); assay: GR-EFC Redistribution (AID 451; calls by dose curve; also: potency is read from the fitted curve at half-maximal effect); settings: CHO-K1 GR-EFC translocation, beta-gal luminescence, 2 h
Outline: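 CHO-K1 cells expressing nuclear EA and GR-ED fragments of b-gal; compounds titrated up to 46 uM final, 2 h at 37 C. GR nuclear translocation read as complemented b-gal luminescence after 1 h RT detection.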

[8] = biological target: Mitogen-activated protein kinase 10 (Mus musculus) (UniProt Q61831); assay: JNK3 AlphaScreen Assay (AID 530); settings: JNK3 lysate, c-Jun phosphorylation; series mostly up to 11.4 µM;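 also: kinase came from lysate of stimulated human HepG2 cells; signal reports phosphorylation of biotinylated GST-cJun 1-79 at Ser73 with 10 µM ATP; % is scaled to controls: 0 for no effect and ±100 for the full control effect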
Outline: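 HepG2 lysate (IL-1b/TNFa pre-activated) + biotin-GST-cJun 1-79 + anti-pSer73 cJun; cpd titration, 15 min RT; ATP 10 uM start; Tris pH 7.6, MgCl2, DTT, vanadate; beads in EDTA buffer; AlphaScreen.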

[9] = biological target: 3',5'-cyclic-AMP phosphodiesterase 4B (Homo sapiens) (UniProt Q07343); assay: qHTS Assay for Inhibitors of PDE-IV (AID 607; active = well fitted activation curve with a large enough effect in the main read-out, with a control signal flat, not every such curve was filed as active; also: % of control where 0% means no effect); settings: HEK293 ACTOne CNG channel cells, membrane potential fluorescence; series mostly up to 22.9 µM
Outline: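 ACTOne HEK293 cells carry a modified cAMP-gated CNG channel and express endogenous PDE4; plated 1000 cells/well, compounds up to 22.9 uM final. Membrane-potential dye fluorescence (ex 535/em 590) was read; parental cells received 10 uM forskolin + 100 uM RO 20-1724.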

[10] = biological target: Cytochrome P450 3A4 (Homo sapiens) (UniProt P08684); assay: qHTS Assay for Activators of Cytochrome P450 3A4 (AID 885; active = well fitted curve in the direction sought with a large enough effect; an effect the other way counts as inactive or inconclusive; also: nearly all actives have a fitted effect of over 65% in size); settings: recombinant CYP3A4, Luciferin-PPXE luminescence, 60 min; series mostly up to 11.4 µM
Outline: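 CYP3A4 activity: Luciferin-PPXE O-dealkylation, 25uM substrate, 200mM KPO4, RT throughout. Read-out is luciferase luminescence; higher values reflect activation.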

[11] = biological target: Cytochrome P450 3A4 (Homo sapiens) (UniProt P08684); assay: qHTS Assay for Inhibitors and Substrates of Cytochrome P450 3A4 (AID 884; active = well fitted curve in the direction sought with a large enough effect; an effect the other way counts as inactive or inconclusive; also: potency is read from the fitted curve at half-maximal effect; nearly all actives have a fitted effect of over 50% in size); settings: recombinant CYP3A4, Luciferin-PPXE luminescence; series mostly up to 57.1 µM
Outline: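 Luminescent readout of luciferin produced by CYP3A4 (20 nM) dealkylation of Luciferin-PPXE, 25 uM (its KM). NADPH-driven reaction ran 60 min at RT after 10 min compound preincubation; data scaled to 57 uM ketoconazole as 100% inhibition.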

Chain of Cytochrome P450 1A2 (Homo sapiens) (P05177 whole entry, looked up): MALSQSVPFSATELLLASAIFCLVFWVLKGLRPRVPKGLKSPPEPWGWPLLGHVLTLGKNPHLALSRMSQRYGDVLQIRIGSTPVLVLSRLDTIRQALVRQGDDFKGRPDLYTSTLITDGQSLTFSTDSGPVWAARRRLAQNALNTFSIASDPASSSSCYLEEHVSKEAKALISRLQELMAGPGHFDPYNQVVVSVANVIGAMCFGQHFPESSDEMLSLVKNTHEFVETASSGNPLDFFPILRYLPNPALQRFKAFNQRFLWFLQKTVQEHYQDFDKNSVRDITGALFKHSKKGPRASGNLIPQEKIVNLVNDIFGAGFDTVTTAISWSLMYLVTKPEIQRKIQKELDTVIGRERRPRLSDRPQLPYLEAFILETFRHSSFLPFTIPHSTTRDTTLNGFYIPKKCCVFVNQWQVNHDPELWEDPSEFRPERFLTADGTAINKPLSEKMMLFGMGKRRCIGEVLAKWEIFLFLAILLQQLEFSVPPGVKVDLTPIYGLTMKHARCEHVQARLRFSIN
Chain of 3',5'-cyclic-AMP phosphodiesterase 4B (Homo sapiens) (Q07343 whole entry, looked up): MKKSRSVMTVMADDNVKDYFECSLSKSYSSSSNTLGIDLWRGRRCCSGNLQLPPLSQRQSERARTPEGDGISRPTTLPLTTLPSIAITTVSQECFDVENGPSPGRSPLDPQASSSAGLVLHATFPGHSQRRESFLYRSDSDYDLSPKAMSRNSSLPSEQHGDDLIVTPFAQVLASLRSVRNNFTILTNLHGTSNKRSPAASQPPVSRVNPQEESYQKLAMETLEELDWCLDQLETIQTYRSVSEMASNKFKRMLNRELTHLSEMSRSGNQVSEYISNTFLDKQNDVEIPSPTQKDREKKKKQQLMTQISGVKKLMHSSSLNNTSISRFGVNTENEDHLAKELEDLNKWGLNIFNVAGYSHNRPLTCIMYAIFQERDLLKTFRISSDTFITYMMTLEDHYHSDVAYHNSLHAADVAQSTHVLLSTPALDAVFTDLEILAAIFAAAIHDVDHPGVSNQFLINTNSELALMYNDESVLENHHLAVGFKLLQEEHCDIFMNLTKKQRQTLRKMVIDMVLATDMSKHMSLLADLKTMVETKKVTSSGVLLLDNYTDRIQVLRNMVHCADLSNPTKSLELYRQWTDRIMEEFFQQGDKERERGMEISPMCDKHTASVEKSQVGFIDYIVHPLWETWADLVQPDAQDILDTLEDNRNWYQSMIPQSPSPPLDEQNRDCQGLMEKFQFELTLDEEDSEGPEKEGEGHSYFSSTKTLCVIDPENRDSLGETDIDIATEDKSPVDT
Chain of Lysosomal acid glucosylceramidase (Homo sapiens) (P04062 whole entry, looked up): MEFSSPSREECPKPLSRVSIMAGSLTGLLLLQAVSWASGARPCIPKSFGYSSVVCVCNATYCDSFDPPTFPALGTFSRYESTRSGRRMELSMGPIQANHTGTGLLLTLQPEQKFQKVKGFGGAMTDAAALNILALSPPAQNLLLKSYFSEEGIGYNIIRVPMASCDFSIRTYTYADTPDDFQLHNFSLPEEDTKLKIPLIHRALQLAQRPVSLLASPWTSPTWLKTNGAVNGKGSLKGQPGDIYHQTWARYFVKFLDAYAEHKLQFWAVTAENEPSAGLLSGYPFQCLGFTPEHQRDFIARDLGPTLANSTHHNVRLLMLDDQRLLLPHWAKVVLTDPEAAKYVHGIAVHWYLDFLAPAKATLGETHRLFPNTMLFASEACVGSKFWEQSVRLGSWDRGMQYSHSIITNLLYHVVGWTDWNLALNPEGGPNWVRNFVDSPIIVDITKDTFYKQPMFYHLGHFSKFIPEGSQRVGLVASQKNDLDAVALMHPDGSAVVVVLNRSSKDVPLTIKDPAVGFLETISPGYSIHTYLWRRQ
Chain of Cytochrome P450 3A4 (Homo sapiens) (P08684 whole entry, looked up): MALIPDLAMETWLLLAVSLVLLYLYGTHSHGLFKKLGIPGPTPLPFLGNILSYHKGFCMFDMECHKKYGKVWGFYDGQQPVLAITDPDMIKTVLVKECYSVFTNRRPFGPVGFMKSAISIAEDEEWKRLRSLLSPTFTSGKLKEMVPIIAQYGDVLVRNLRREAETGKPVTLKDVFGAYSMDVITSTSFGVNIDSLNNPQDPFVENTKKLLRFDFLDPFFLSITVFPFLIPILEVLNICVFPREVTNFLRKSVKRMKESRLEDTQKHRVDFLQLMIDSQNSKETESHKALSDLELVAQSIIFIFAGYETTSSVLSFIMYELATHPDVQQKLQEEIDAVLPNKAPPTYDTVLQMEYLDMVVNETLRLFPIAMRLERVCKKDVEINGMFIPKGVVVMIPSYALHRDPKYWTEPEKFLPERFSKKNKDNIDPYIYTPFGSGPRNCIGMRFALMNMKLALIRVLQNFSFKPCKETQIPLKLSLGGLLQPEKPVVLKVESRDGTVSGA
Chain of Glucocorticoid receptor (Homo sapiens) (P04150 whole entry, looked up, the tested form may be a part): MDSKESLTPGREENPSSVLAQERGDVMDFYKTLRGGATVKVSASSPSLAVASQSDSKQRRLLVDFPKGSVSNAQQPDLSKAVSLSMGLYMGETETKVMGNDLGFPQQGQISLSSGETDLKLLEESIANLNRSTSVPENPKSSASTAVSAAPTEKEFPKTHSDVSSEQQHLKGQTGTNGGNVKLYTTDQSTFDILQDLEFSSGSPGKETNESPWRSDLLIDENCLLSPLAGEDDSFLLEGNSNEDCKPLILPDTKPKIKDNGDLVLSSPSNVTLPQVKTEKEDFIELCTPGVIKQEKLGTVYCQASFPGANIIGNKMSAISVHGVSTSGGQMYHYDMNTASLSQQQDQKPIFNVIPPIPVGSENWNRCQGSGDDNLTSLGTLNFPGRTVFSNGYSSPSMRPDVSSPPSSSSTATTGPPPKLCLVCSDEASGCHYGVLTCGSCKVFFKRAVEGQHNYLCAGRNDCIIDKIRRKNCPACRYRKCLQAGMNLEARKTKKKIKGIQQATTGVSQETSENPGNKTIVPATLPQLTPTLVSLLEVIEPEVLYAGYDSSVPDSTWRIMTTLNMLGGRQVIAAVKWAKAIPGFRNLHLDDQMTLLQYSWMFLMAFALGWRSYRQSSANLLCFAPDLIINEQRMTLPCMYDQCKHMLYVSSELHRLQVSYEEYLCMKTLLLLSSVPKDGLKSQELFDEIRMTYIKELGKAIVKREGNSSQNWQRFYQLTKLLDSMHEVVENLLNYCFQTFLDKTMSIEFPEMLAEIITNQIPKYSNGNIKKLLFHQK

Row | SMILES | Potency [1] | activity change, negative = inhibition [2] | Potency [3] | activity change, negative = inhibition [4] | activity, negative = inhibition [5] | Potency [6] | Potency [7] | Potency [8] | Potency [9] | Potency [10] | Potency [11] | activity change, negative = inhibition [3]
1 | NS(=O)(=O)c1ccc(N=Nc2nc3[nH]c(=O)[nH]c(=O)c3[nH]2)cc1 | 8.51 µM (active) | -5.25% | inactive | 13.6% | 21.2% | > 46 µM | > 9.22 µM | inactive | inactive | inactive | – | –
2 | O=c1oc2cc(N=Cc3ccc4c(c3)OCO4)ccc2c2ccccc12 | > 11.4 µM | 7.4% | 0.00794 µM (active) | 12.7% | -1.72% | > 46 µM | > 9.22 µM | inactive | inactive | inactive | 3.98 µM (active) | –
3 | CC(C)N1CCN(c2ccncc2S(=O)(=O)N2CCCCC2)CC1 | > 11.4 µM | 0.726% | – | -81.6% (active) | -6.7% | > 46 µM | > 9.22 µM | inactive | inactive | inactive | 3.16 µM (active) | -17% [at 2.29 µM]
4 | Cn1c(=S)c2[nH]c(SCc3cccnc3)nc2n(C)c1=O | > 11.4 µM | -21.1% | 3.98 µM (active) | 0.274% | 1.06% | > 46 µM | > 9.22 µM | inactive | inactive | inactive | 3.16 µM (active) | –
5 | COc1ccc(Oc2ncc3nc(C)c(=O)n(-c4ccc(OC)cc4)c3n2)cc1 | > 11.4 µM | -21.8% | 15.8 µM (active) | -15.1% | -16.4% | > 9.22 µM | > 46 µM | inactive | inactive | inactive | 3.98 µM (active) | –
6 | O=C(O)c1cc(-c2ccncc2)nc2ccccc12 | > 11.4 µM | 3.07% | inactive | -5.13% | -5.62% | > 46 µM | > 9.22 µM | inactive | inactive | inactive | – | –
7 | O=C(CSc1nc2ccc([N+](=O)[O-])cc2s1)c1ccc2ccccc2c1 | > 11.4 µM | -4.94% | 3.16 µM (active) | 9.35% | 8.96% | > 46 µM | > 9.22 µM | inactive | inactive | inactive | – | –
8 | NC1=C(O)C(=O)[C@H](c2c[nH]c3ccc(OCc4ccccc4)cc23)O1 | > 11.4 µM | -18.8% | 3.98 µM (active) | 7.15% | -6.03% | > 46 µM | > 9.22 µM | inactive | inactive | inactive | – | –
9 | C[C@@H]1CCCN(CP(=O)(c2ccccc2)c2ccccc2)C1 | > 11.4 µM | 2.85% | inactive | -1.11% | 0.378% | > 46 µM | > 9.22 µM | inactive | inactive | inactive | – | –
10 | [O-][n+]1c(CN2CCCCC2)nc2cccc3c2c1-c1ccccc1-3 | > 11.4 µM | -8.04% | 1.58 µM (active) | 26.2% | 6.89% | > 46 µM | > 9.22 µM | inactive | inactive | inactive | – | –
11 | Cc1ccc(N=Nc2ccc(N)cc2C)c(S(N)(=O)=O)c1 | > 11.4 µM | 2.62% | 0.501 µM (active) | 15.6% | -6.29% | > 46 µM | > 9.22 µM | inactive | inactive | inactive | – | –
12 | COc1ccc(C=Nc2c(O)ccc3ccccc23)cc1OC | > 11.4 µM | -0.822% | 0.251 µM (active) | 9.83% | -1.67% | > 46 µM | > 9.22 µM | inactive | inactive | inactive | – | –
13 | O=C(O)[C@@H]1[C@@H](C(=O)NCc2ccncc2)[C@@H]2C=C[C@@H]1O2 | > 11.4 µM | 4.03% | 5.01 µM (active) | 8.48% | -1.14% | > 46 µM | > 9.22 µM | inactive | inactive | inactive | – | –
14 | CC(C)(C)CC(C)(C)c1cc(O)c(O)c(CN2CCCCC2)c1 | > 11.4 µM | 0.737% | inactive | -28.7% | 3.86% | > 46 µM | > 9.22 µM | inactive | inactive | inactive | – | –
